Each structure is given as a SMILES string. Compounds without any hit were thinned out: in the full panel of roughly 83,000, 20% have a hit.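 Growth was measured after 48 h exposure to one concentration of compound in 96-well plates. Values under 10 count as active.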 Unmarked numbers belong to inactive results. The source made the active and inactive calls.

Holding throughout (test): NCI-60 one-dose screen, 48 h (100 = growth as untreated, 0 = no growth, -100 = all killed)
Conditions in all cases: 10 µM

The test system of test [1] is NCI-H23 lung.
Test [2] concerns NCI-H226 lung.
For test [3], the system named is NCI-H322M lung.
Test [4] has as its system HOP-62 NSCLC.
Test [5] concerns NCI-H460 lung.
In test [6] the test system is HOP-92 NSCLC.
Test [7] has as its system NCI-H522 lung.
Test [8] concerns 786-0 renal.
Test [9] deals with COLO 205 colon.
Test [10] concerns DU-145 prostate.
Test [11] concerns K-562 leukemia.
In test [12] the test system is MALME-3M melanoma.
Test [13] deals with MDA-MB-231 breast.
Test [14] concerns RXF 393 renal.
Test [15] deals with SF-268 CNS.
In test [16] the test system is SF-295 CNS.
Test [17] deals with SF-539 CNS.
The subject of test [18] is M14 melanoma.
Test [19] relates to A549/ATCC NSCLC.
The subject of test [20] is UACC-257 melanoma.

With `CC(=O)OCC1CCCO1` (stereo not given), the growth in test [1] is 106%; in test [2], 100%; in test [3] it was 98.7%; in test [4] it was 95.1%; in [5], 91.5%; in test [6], 97.4%. For the same molecule, the growth was 91% in test [7]; 93.5% in [8]; 102% in test [9]; 109% in test [10]; 94.5% in [11]; 99.2% in test [12]. In addition, the growth in test [13] was 103%; in [14] it was 103%; in test [15], 107%; in test [16], 101%; in [17], 114%; in test [18] it was 110%.

Regarding `CC1CCC(C(=O)O)N1` (stereo not given), the growth in test [1] is 89.2%; in test [2] it was 97.3%; in test [3], 95.2%; in test [4], 93.9%; in test [5] it was 115%; in [6], 102%. The growth in [7] was 91.3%; in test [19], 99.4%; in test [8], 100%; in test [11], 98.4%; in [12] it was 102%; in test [13], 102%. Moreover, the growth was 109% in test [14]; 97.5% in test [15]; 101% in [16]; 95% in test [17]; 103% in test [20]; 102% in test [18].

With `O=C(O)c1cc([N+](=O)[O-])ccc1Cl`, the growth in test [1] was 104%; in [2], 107%; in test [3], 117%; in [4], 113%; in test [5], 114%; in [6] it was 82.1%. The growth is 73% in test [7]; 95.3% in test [19]; 99.2% in [8]; 121% in test [10]; 97.7% in test [11]; 131% in test [12]. In addition, the growth in test [13] is 101%; in test [14] it was 112%; in [15], 114%; in [16], 101%; in test [17] it was 105%; in test [20], 99.5%. For the same molecule, in test [18], the growth was 114%.

`CC(=O)Nc1c(C)cc(C)cc1C`: the growth is 101% in [1]; 101% in test [2]; 103% in test [3]; 109% in test [4]; 105% in [5]; 69% in test [6]. For the same molecule, the growth was 94% in [7]; 102% in [19]; 110% in [9]; 101% in test [10]; 96.3% in test [11]; 102% in test [12]. Further, the growth was 114% in test [13]; 113% in test [14]; 95.4% in [15]; 94.3% in test [16]; 103% in test [17]; 104% in test [20]. Besides, the growth in test [18] is 101%.

Take `CC(=O)OCC1OC(OC2=C(CC=C(C)C)C(=O)c3ccccc3C2=O)C(OC(C)=O)C(OC(C)=O)C1OC(C)=O` (stereo not given): the growth in test [1] is 23.3%; in test [2], 57.1%; in test [3], 77.5%; in test [4], 94.5%; in test [5], 34.6%; in [6], -3.11% (active). Besides, the growth in [7] was 22.3%; in [19] it was 79.5%; in test [8] it was 88.9%; in test [10] it was 57.1%; in test [11], -47.4% (active); in test [12] it was -36.2% (active). Moreover, the growth is 6.41% (active) in test [13]; 61.1% in [14]; 22.7% in test [15]; 63.4% in test [16]; 20.6% in [20]; 46.8% in [18].

For the molecule `COc1cccc(Sc2ccc([N+](=O)[O-])c3no[n+]([O-])c23)c1`, the growth in test [1] was 68.8%; in [2] it was 85.3%; in test [3] it was 88.7%; in test [4], 103%; in [5], 95.7%; in test [6], 3.91% (active). Besides, the growth in [7] was -19.9% (active); in [19] it was 84%; in test [10], 67.3%; in [11], 8.93% (active); in test [12] it was 27.7%; in test [13], 74.2%. For the same molecule, the growth in test [14] was -54% (active); in test [15] it was 62.6%; in test [16], 95.9%; in test [17] it was 95.4%; in [20], 96.7%; in test [18], 72.1%.

In the case of `S=C(Nc1ccccc1)N1CCCCC1`, the growth in [1] was 99.9%; in test [2], 89.6%; in test [3], 99%; in test [4], 90.9%; in [5], 110%; in [6], 93.3%. Further, the growth in test [7] was 94.9%; in test [19], 99.2%; in [8] it was 102%; in test [11] it was 110%; in [12] it was 107%; in test [13], 98.5%. Further, the growth in test [14] was 109%; in [15] it was 107%; in [16] it was 98.2%; in test [17], 96.7%; in [20] it was 95.9%; in test [18] it was 97.3%.

Take `O=[N+]([O-])c1ccc(CO)cc1`: the growth in test [1] was 104%; in test [2] it was 98.4%; in test [3] it was 98.9%; in test [4], 90.8%; in test [5] it was 98.7%; in test [6] it was 110%. The growth is 104% in [7]; 94.4% in test [8]; 109% in [9]; 115% in test [10]; 93.7% in test [11]; 99.3% in test [12]. Further, the growth in test [13] is 95.2%; in test [14], 97.9%; in test [15] it was 107%; in [16] it was 94.4%; in test [17], 97.9%; in [18], 103%.

As for `C=CC[N+](C)(C)C`, the growth in test [1] is 103%; in [2], 93.6%; in [3], 108%; in test [4], 107%; in [5], 104%; in [6], 86%. Further, the growth in test [19] was 100%; in [8] it was 102%; in test [9], 120%; in test [10], 120%; in [11], 102%; in test [12] it was 98.8%. For the same molecule, the growth in [13] is 108%; in [14] it was 100%; in test [15], 112%; in test [16], -10.9% (active); in test [17], 98.1%; in test [20] it was 101%. Also, the growth in test [18] was 107%.

The record behind these values is PubChem BioAssay (NCI).
